# Source: the supplement of paper PMC6555819
# Key:
# Assay in all cases: PBM binding z-score (relative to random genomic background probes); higher = stronger binding; sequences stand for … in GC…GCGATTGACAGCGTAGAATGAAGG
# [1] = system: PPARg:RXRa DBDmut IVT, anti-RXR (DBD mutation: RXRa K156A/R161A, NR concentration 270 nM, RXRa partner concentration 90 nM)
# Method in brief: (§1)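 Random background probes are the reference for binding z-scores. These scores derive from regression-normalized fluorescence on custom Agilent 4×180K protein-binding microarrays incubated 1 h with ligand-free nuclear receptor dimers. Binding was detected with antibodies against each partner (one per run).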
# [2] = system: PPARg:RXRa IVT, anti-PPARg (NR concentration 270 nM, RXRa partner concentration 90 nM)
# Method in brief: as §1
# [3] = system: PPARg DBDmut:RXRa IVT, anti-PPARg (DBD mutation: PPARg1 K132A/R137A, NR concentration 270 nM, RXRa partner concentration 90 nM)
# Method in brief: as §1
# [4] = system: PPARg DBDmut IVT, anti-PPARg (DBD mutation: PPARg1 K132A/R137A, NR concentration 270 nM)
# Method in brief: as §1
# [5] = system: PPARg homodimer (NR concentration 180 nM)
# Method in brief: as §1
# [6] = system: PXR:RXRa (NR concentration 270 nM, RXRa partner concentration 90 nM)
# Method in brief: as §1
# [7] = system: PXR homodimer (NR concentration 270 nM)
# Method in brief: as §1
# [8] = system: RARa:RXR (NR concentration 270 nM, RXRa partner concentration 90 nM)
# Method in brief: as §1
# [9] = system: RARa homodimer (NR concentration 270 nM)
# Method in brief: as §1
# [10] = system: RARb:RXRa (NR concentration 270 nM, RXRa partner concentration 90 nM)
# Method in brief: as §1
# [11] = system: RARb homodimer (NR concentration 270 nM)
# Method in brief: as §1
# [12] = system: RARg:RXRa (NR concentration 270 nM, RXRa partner concentration 90 nM)
# Method in brief: as §1
# [13] = system: RARg homodimer (NR concentration 270 nM)
# Method in brief: as §1
# [14] = system: RXRa DBDmut IVT, anti-RXR (DBD mutation: RXRa K156A/R161A, NR concentration 90 nM)
# Method in brief: as §1
# [15] = system: RXRa homodimer (NR concentration 180 nM)
# Method in brief: as §1
# [16] = system: THRa:RXRa (NR concentration 90 nM, RXRa partner concentration 90 nM)
# Method in brief: as §1
# [17] = system: THRa homodimer (NR concentration 90 nM)
# Method in brief: as §1
# [18] = system: VDR homodimer (NR concentration 270 nM)
# Method in brief: as §1
Sequence,PBM binding z-score [1],PBM binding z-score [2],PBM binding z-score [3],PBM binding z-score [4],PBM binding z-score [5],PBM binding z-score [6],PBM binding z-score [7],PBM binding z-score [8],PBM binding z-score [9],PBM binding z-score [10],PBM binding z-score [11],PBM binding z-score [12],PBM binding z-score [13],PBM binding z-score [14],PBM binding z-score [15],PBM binding z-score [16],PBM binding z-score [17],PBM binding z-score [18]
AGAATGAGGTTACCAGAGATCAGGGAAACGCTTG,3.82,3.51,1.02,-0.0941,0.651,1.95,-0.0597,2.47,0.341,2.15,0.721,2.28,1.8,1.1,2.88,3.28,0.705,0.106
ATCGAACGGTCGAGGTGAGTATAGAGAAAGGGAA,-0.731,0.523,0.835,-0.166,0.13,-0.26,-0.544,-0.1,-0.343,1.19,0.591,0.56,1.16,-0.533,0.211,1.06,0.0248,-0.386
CCTACTGGGCCAAAGGTCATAGATTCCAATGCTC,5.3,7.19,0.0659,-0.0407,4.53,5.14,1.46,6.41,1.47,4.4,4.32,5.69,4.78,1.1,6.28,3.22,0.866,2.27
TAGCCTAGGTCATTCAGGGGCCAGTATGGAAAGC,1.58,2.93,0.514,-0.26,2.13,2.46,-0.398,3.77,0.0659,4.11,3.26,6.2,4.83,1.72,2.92,3.67,0.641,1.17
TCATATAGGTGAAAGGTGAAAGTCGGTGTGGTAA,7.6,7.55,3.38,1.28,3.1,3.01,0.351,4.34,1.1,2.78,2.31,3.45,1.46,2,4.53,2.15,0.384,0.0995
CCTACTGGGCCAAGGTCATAGATCAGTCAAAGCA,3.5,4.88,0.145,-0.588,2.21,3.28,0.536,4.12,0.339,3.23,3.17,3.62,2.88,0.741,3.51,3.38,2.25,1.92
AGTCAAAGTTCAGCACGAGGTAACGTAAAGCACG,-0.116,2.28,0.538,0.124,1.92,3.35,1.01,3.13,1.12,4.66,3.59,5.19,5.78,3.52,3.51,3.78,1.13,2.3
CCTACTGGGCCATTAAGAGGTCATTGATCATATG,4.25,4.13,0.259,0.0479,2.02,4.48,1.79,4.14,0.836,2.94,3.96,3.93,2.81,1.02,3.74,3.23,1.49,2.79
ACTAGGAGGACAAAGGTCAGAGCTACGCCAGTGA,2.03,4.63,0.268,-0.394,4.52,3.9,0.46,5.08,2.86,4.54,4.5,6.01,5.64,0.898,5.85,3.37,0.874,0.936
CCAGACAGGTGAAAGGTAACTCCGTCTGGTACGC,1.67,2.94,-0.44,-0.311,1.15,0.836,-0.734,1.5,0.043,1.23,0.693,1.23,0.537,-0.24,2.07,0.859,-0.16,-0.193
ACTTACGGGTCAAGGAGGTTATAGCACGCGTATA,2.9,3.94,1.06,0.844,2.7,4.24,1.47,4.99,1.24,4.09,3.46,5.23,4.78,2.07,5.73,3.33,0.489,2.26
ATAGAAAGGTCGAAGGTGAGTATACCCACCCGAA,0.0338,2.05,1.17,0.496,1.85,2.82,0.22,4.08,0.667,3.64,2.36,4.23,3.8,0.55,4.9,2,0.0452,0.757
CCTAGCAGACCAATCTGGGTCACTCAAGGCTTGA,4.01,4.87,0.573,-0.876,0.484,0.638,-0.509,1.57,-0.18,0.96,1.75,0.672,0.527,0.174,0.711,2.64,0.374,0.0917
TCTAGCAGGCCATAGGGTCACTCAAGAGGTACGG,1.23,1.69,-1.22,-0.48,0.644,2.43,-0.246,3.69,0.229,2.75,3.27,3.6,2.95,0.333,3.87,3.25,1.93,1.64
ATCGAAAGGTCGTGAGGTGAGTTTACAGAAAGGC,0.311,2.19,0.802,0.81,2.01,4.1,1.52,4.59,0.718,4.08,3.38,4.69,4.07,2.26,5.37,3.57,1.5,3.12
CCGACTTGGGCAAAGGTTACCATACTCAGTACGA,0.755,2.56,-0.26,-0.659,0.915,1.45,0.0117,2.35,-0.0307,1.92,1.87,2.04,1.01,0.535,2.45,1.39,-0.0972,0.0256

Sequence,PBM binding z-score [1],PBM binding z-score [2],PBM binding z-score [3],PBM binding z-score [4],PBM binding z-score [5],PBM binding z-score [6],PBM binding z-score [7],PBM binding z-score [8],PBM binding z-score [9],PBM binding z-score [10],PBM binding z-score [11],PBM binding z-score [12],PBM binding z-score [13],PBM binding z-score [14],PBM binding z-score [15],PBM binding z-score [16],PBM binding z-score [17],PBM binding z-score [18]
AGTAAAAGTTCACTAGGTAACGTAAGATTCAGCT,2.43,4.33,0.938,1.34,2.48,3.04,2.08,2.39,1.61,4.39,3.39,4.08,4.93,4.22,3.39,1.8,0.341,3.76
AGATTGAGGTTACCAAAGATCAGGGAAACGCTTG,3.1,2.54,0.865,-0.0178,0.218,1.5,-0.393,2,0.127,2.24,0.91,2.15,1.94,1.36,2.81,2.91,1,0.381
CCTACTGGGCCACGAAAGGGCATTGATTCAGTGA,5.38,5.14,0.311,0.299,-0.0604,0.616,-0.539,0.471,-0.24,1.69,1.74,0.854,1.12,-0.586,0.314,1.07,-0.645,-0.334
CTAACTAGGTCACAGAGGTCAAAGTCCGTGCGTA,8.94,9.17,7.21,5.22,4.09,6.74,12.1,7.31,3.9,5.32,5.46,7.35,7.81,3.52,7.99,4.64,3.13,7.07
TCATATAGGTTAAAGGTGAAAGTCGGTGTGGTAA,6.74,6.73,2.27,1.26,3.22,3.73,0.749,6.33,2.29,2.9,2.56,3.92,1.76,1.94,5.99,2.62,0.942,0.81
CCTAGTTGGTCAGGAAGTCACACACCGGATATGA,0.63,0.621,-0.0162,0.0813,1.03,0.246,0.549,0.014,1.63,0.892,1,0.765,0.857,0.171,0.568,0.226,0.522,0.457
CGTCCAAGGTCCATGCTAGGTCAGTGAAAGCATT,0.0985,0.351,-0.956,-1,0.21,0.422,-0.0884,1.35,-0.265,1.7,2.62,1.41,1.22,1.41,0.238,2.73,0.766,1.07
TCTAGTTGGTCAAAGGTCTCACACTCGAAATGCG,3.11,3.77,1.08,1.78,2.48,1.34,0.942,1.89,1.17,1.88,1.83,1.78,1.17,1.14,1.98,0.831,0.738,0.545
ATCTCTAGGTAAATGTTCAGTGAATCCCGAGGAT,2.02,1.64,1.6,0.892,0.258,-0.0966,0.236,0.0149,0.709,0.211,-0.29,0.459,0.485,-0.155,0.162,0.097,0.171,-0.0904
TTTAGTTGGTCAAAGGTCACACACTCGAAATGCG,4.19,7,2.09,2.08,5.45,6.21,1.61,7.55,3.28,5.17,5.1,7.25,6.17,1.17,8.07,4.04,2.03,2.6
TGACTGAGGTTAAAGATCAGGGAACGTGGCGTCG,-0.162,1.61,0.314,0.079,0.216,2.03,-0.418,2.68,-0.102,2.05,0.864,2.39,1.35,0.903,3.77,2.41,0.422,0.537
CATACAGGGTAAGCTAGGCCAGAGTAGGGACGGC,0.432,0.87,-0.00431,-0.34,-0.902,-0.7,-0.446,-0.142,0.0109,0.588,0.192,0.225,0.59,-0.744,0.077,1.49,-0.191,-0.259
ACTCGGAGGACAAAGGTCAGAACTACGCCAGTGA,0.613,3.35,0.492,-0.388,4.36,3.9,0.428,4.98,2.66,4.04,3.96,5.75,4.61,1.08,4.75,3.28,0.786,0.984
CCTACTGGGCCACTCAGAGGTCATTGATCATATG,5.13,5.18,-0.186,-0.561,1.94,5.1,1.83,4.46,0.374,3.28,4.26,4.46,3.39,0.734,4.43,3.41,1.71,2.75
TCTGCTAGGTCAACGATGGTCAGCGAATCTGCTA,4.02,4.01,0.33,-0.3,0.458,1.44,-0.999,2.26,-0.808,4.11,3.42,4.03,4.75,0.927,2.57,3.15,0.707,-0.22
